For 27 compounds, z-score results are on record in PubChem BioAssay.

Values without a mark were called inactive. Activity calls are given as the source filed them.

The test is described as follows: budding yeast growth changes without added modifier – OD600, strain BY4716, 24 h, basal condition, primary screen (AID 1173). The following applies: S. cerevisiae BY4716 growth, OD600, 24 h; higher = more signal, called active from +8 up or from −8 down.
As for `C=CCC(OC(C)=O)[C@@H]1[C@@H](N(Cc2ccc(-c3ccccc3)cc2)C(=O)Cc2ccc(F)cc2)c2cc(OCCCO)ccc2N1C(=O)Cc1ccc(OC)cc1` (some centres not stated), the z-score was 0.637.

In the case of `COC(=O)[C@@]1(Cc2ccc(OC)cc2)[C@H]2c3cc(C(=O)N(C)C)n(C[C@H](O)CO)c3C[C@H]2CN1C(=O)c1ccccc1`, the z-score is 1.02.

In the case of `Cn1cccc1C(O)C1C=CC2C(=O)NC(=O)C2N1Nc1ccc(Cl)cc1Cl` (configuration not stated), the z-score is -3.53.

In the case of `COc1ccc([Si](C)(C)[C@@H]2[C@@H](CC(=O)N(CCO)Cc3ccccc3)O[C@]3(C(=O)N(Cc4cccc(N5C(=O)c6cccc7cccc5c67)c4)c4ccccc43)[C@H]2C)cc1`, the z-score was -0.304.

For `Cc1ccc(S[C@]2(C(=O)NCC(F)(F)F)CC(=O)N(Cc3ccccc3C(F)(F)F)[C@@H]2c2ccc(CO)cc2I)cc1`, the z-score was -3.66.

For the compound `CCOc1cc(C(O)C2C=CC3C(=O)N(c4ccccc4)C(=O)C3N2Nc2ccc(C#N)cc2)ccc1O` (configuration not stated), the z-score is -0.0687.

As to `COCCOC(=O)N1C(=O)[C@@]2(c3ccccc31)[C@H](C(=O)N1CCN(c3ncccn3)CC1)[C@H]1C(=O)O[C@H](c3ccccc3)[C@H](c3ccccc3)N1[C@@H]2c1ccc(O)cc1`, the z-score was 0.056.

`CCCC[C@@H]1C[C@H]1[C@@H](NC(=O)c1cccs1)c1ccc(C(F)(F)F)cc1`: the z-score was 1.95.

As for `COC(=O)c1ccc([C@H](NC(=O)c2ccco2)[C@]2(C)C[C@H]2C2CCCCC2)cc1`, the z-score was 1.23.

Regarding `O[C@@H](Cc1ccccc1)[C@@H](/C=C/C1CC1)N(CC#Cc1ccccc1)Cc1cccc(Cl)c1`, the z-score was 0.465.

Turning to `N#Cc1ccc(C(O)C2C=CC3C(=O)N(c4ccccc4)C(=O)C3N2Nc2ccccc2)cc1` (configuration not stated), the z-score was -2.46.

`CC(C)N1C(=O)c2ccccc2[C@@H](C(=O)NC2CC2)[C@@H]1c1ccc(CO)cc1`: the z-score was 0.164.

As to `COC(=O)c1nc2oc1CC[C@@H](CO)NC(=O)N(C)Cc1cnnn1C[C@H](Cc1ccccc1)NC2=O`, the z-score is -1.07.

On to `C=CCNC(=O)[C@@H]1[C@H]2C(=O)O[C@H](c3ccccc3)[C@H](c3ccccc3)N2[C@H](c2ccc(O)cc2)[C@@]12C(=O)N(C(=O)OCCOC)c1ccc(C#CC3(O)CCCCCC3)cc12`, for which the z-score is 0.444.

Take `O=C1C=C(c2ccccc2)C(=O)c2ccc([C@H]3Oc4ccccc4S(=O)(=O)N4CCC[C@@H]34)cc21`: the z-score was -18.1 (active).

Regarding `C=C(COC)/C(=C/C[C@H](OC(C)=O)c1ccc(OCCO)cc1)c1cc(C(=O)OC)ccc1OC`, the z-score is 0.147.

Turning to `CC(C)[Si](C#C[Si](C(C)C)(C(C)C)C(C)C)(O[C@H](C)c1cn([C@H](CO)Cc2ccccc2)nn1)C(C)C`, the z-score is 0.427.

As for `CC1CC/C=C\[C@H]2OC34C=CCN(C(C)C)C(=O)[C@H]3N(CCCCCCO)C(=O)[C@@H]4C2C(=O)O1` (some centres not stated), the z-score was -0.815.

With `CC1CC/C=C\[C@H]2OC34C=CCN(c5ccc(Cl)cc5)C(=O)[C@H]3N(CCCCCO)C(=O)[C@]4(C)C2C(=O)O1` (some centres not stated), the z-score was 0.0314.

Turning to `COCCCNC(=O)[C@@]1(Sc2ccc(C)cc2)CC(=O)N(C2CCCCC2)[C@@H]1c1ccc(CO)cc1`, the z-score was -0.0904.

Turning to `[N-]=[N+]=Nc1ccccc1[C@H]1OC(c2ccc(OCCCO)cc2)=N[C@@]1(Cc1ccccc1)C(=O)N1CCCCC1`, the z-score is -0.722.

Turning to `CC(C)OC(=O)C=C1C[C@@H](c2ccc(C(F)(F)F)cc2)O[C@@H](c2ccc(C(F)(F)F)cc2)O1`, the z-score was -5.34.

Take `[N-]=[N+]=Nc1ccccc1[C@@H]1OC(c2ccc(OCCCO)cc2)=N[C@]1(Cc1ccccc1)C(=O)NCC(O)CO` (some centres not stated): the z-score was -2.75.

On to `[N-]=[N+]=Nc1ccccc1C[C@]1(C(N)=O)N=C(c2ccc(OCCCO)cc2)O[C@H]1c1ccccc1N=[N+]=[N-]`, for which the z-score was -2.88.

With `C[C@@H]1NC(=O)[C@@]23C(=O)N[C@@H](Cc4ccccc4)C2[C@H](C)[C@@]2(C)O[C@H]2C3/C=C/C/C=C\CNC(=O)[C@@H]2CCCN2C1=O` (some centres not stated), the z-score is -0.963.

As to `COCCCNC(=O)[C@]1(CCS(=O)(=O)c2ccccc2)N=C(c2ccc(OCCCO)cc2)O[C@@H]1c1ccccc1N=[N+]=[N-]`, the z-score was 0.0817.

Take `O=C1OCCC/C=C\[C@H]2OC34C=CCN(CCN5CCOCC5)C(=O)[C@H]3N(CCCCCCO)C(=O)[C@@H]4C12` (some centres not stated): the z-score was -0.549.
